Assay results from paper PMC5540273 (PLoS ONE, 2017).

Legend:
Details in all cases: concentration: 1 μM, replicates: in singlicate; n = 1
[1] = tested on: T1, MRCKB
T1 construct: gene CDC42BPB

[2] = tested on: MST1R
[3] = tested on: T2, MST1
T2 construct: gene STK4

[4] = tested on: T3, MST2
T3 construct: gene STK3

[5] = tested on: T4, MST3
T4 construct: gene STK24

[6] = tested on: MST4
[7] = tested on: MTOR
[8] = tested on: MUSK
[9] = tested on: MYLK2
[10] = tested on: MYLK4
[11] = tested on: MYLK
[12] = tested on: MYO3A
[13] = tested on: MYO3B
[14] = tested on: T5, NDR1
T5 construct: gene STK38

[15] = tested on: NDR2
[16] = tested on: NEK10
[17] = tested on: NEK11
[18] = tested on: NEK1
[19] = tested on: NEK2
[20] = tested on: NEK3
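Note: KINOMEscan kinase panel screen.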

| Compound | %Inh [1] | %Inh [2] | %Inh [3] | %Inh [4] | %Inh [5] | %Inh [6] | %Inh [7] | %Inh [8] | %Inh [9] | %Inh [10] | %Inh [11] | %Inh [12] | %Inh [13] | %Inh [14] | %Inh [15] | %Inh [16] | %Inh [17] | %Inh [18] | %Inh [19] | %Inh [20] |
| --- | --- | --- | --- | --- | --- | --- | --- | --- | --- | --- | --- | --- | --- | --- | --- | --- | --- | --- | --- | --- |
| CCS(=O)(=O)c1ccc(OC)c(Nc2ncc(-c3ccc(F)cc3)o2)c1.Cl [GW591947] | 0% | 33% | 0% | 2% | 0% | 0% | 5% | 2% | 2% | 0% | 0% | 6% | 0% | 10% | 0% | 9% | 0% | 0% | 0% | 0% |
| COc1cc(Nc2nccc(N3CCC(NC(=O)C4COc5ccccc5O4)C3)n2)cc(OC)c1OC (stereo not drawn) [GSK1379761] | 0% | 8% | 6% | 0% | 0% | 0% | 34% | 0% | 6% | 0% | 13% | 46% | 0% | 27% | 40% | 0% | 64% | 39% | 11% | 42% |
| O=C(NCCNc1ccnc(Nc2ccc(F)cc2)n1)Nc1ccc2c(c1)OCO2 [GSK1379882] | 0% | 6% | 0% | 22% | 11% | 0% | 11% | 0% | 15% | 9% | 23% | 32% | 0% | 10% | 20% | 0% | 7% | 0% | 7% | 16% |
| O=C(Nc1n[nH]c2cc(-c3ccccc3F)ccc12)C1CC1 [SB-733371] | 0% | 0% | 1% | 0% | 0% | 0% | 0% | 1% | 90% | 4% | 0% | 22% | 0% | 37% | 2% | 0% | 12% | 0% | 0% | 16% |
| Nc1ncnc2c1ncn2-c1ccc(Cl)cc1 [AH2635] | 0% | 17% | 2% | 0% | 0% | 0% | 11% | 0% | 14% | 8% | 0% | 49% | 0% | 0% | 31% | 27% | 0% | 0% | 0% | 0% |
| COc1cc2ncn(-c3cc(OCCCc4ccccc4)c(C(N)=O)s3)c2cc1OC [GSK205189] | 0% | 14% | 0% | 0% | 11% | 0% | 1% | 50% | 8% | 65% | 23% | 3% | 0% | 0% | 0% | 0% | 0% | 0% | 36% | 0% |
| Cl.c1ccc(Cn2cnc3cc(Nc4ncnc5ccccc45)ccc32)cc1 [GW272142] | 0% | 40% | 0% | 0% | 0% | 0% | 28% | 29% | 0% | 6% | 1% | 10% | 0% | 9% | 4% | 15% | 0% | 0% | 0% | 0% |
| Nc1n[nH]c2ncc(-c3ccccc3)cc12 [SB-517081] | 0% | 41% | 0% | 0% | 0% | 0% | 7% | 28% | 15% | 61% | 39% | 20% | 0% | 27% | 0% | 24% | 0% | 0% | 27% | 21% |
| Cc1nnc(-c2ccc3ncn(-c4ccc(S(C)=O)cc4)c3c2)o1 (stereo not drawn) | 0% | 2% | 0% | 30% | 50% | 0% | 8% | 9% | 11% | 7% | 0% | 2% | 48% | 21% | 0% | 2% | 0% | 5% | 0% | 0% |
| OCCCNc1nccc(-c2c(-c3cccc(C(F)(F)F)c3)nn3cc(C(F)(F)F)ccc23)n1 [GW630813] | 0% | 17% | 9% | 0% | 25% | 0% | 1% | 0% | 0% | 0% | 10% | 43% | 0% | 9% | 18% | 0% | 5% | 0% | 0% | 0% |
| COc1cccc(C2=C(Nc3cccc(C(=O)O)c3)C(=O)NC2=O)c1 [SB-390770] | 18% | 2% | 28% | 25% | 0% | 0% | 29% | 15% | 38% | 0% | 0% | 0% | 8% | 0% | 0% | 40% | 36% | 0% | 0% | 0% |
| COc1cccc(-n2cnc3c(N)ncnc32)c1 [SKF-97416] | 0% | 5% | 0% | 0% | 6% | 28% | 19% | 5% | 6% | 26% | 31% | 8% | 20% | 28% | 12% | 18% | 35% | 0% | 0% | 21% |
| Nc1nccc2scc(-c3ccc4c(c3)CCN4C(=O)Cc3ccccc3)c12 [GSK2576924] | 0% | 17% | 37% | 0% | 1% | 0% | 14% | 13% | 11% | 9% | 4% | 11% | 5% | 27% | 3% | 9% | 0% | 0% | 4% | 10% |
| CC(C)(C)c1ccc(C(=O)Nc2cn3cc(-c4ccccc4)ccc3n2)cc1 | 0% | 26% | 0% | 43% | 0% | 0% | 45% | 0% | 34% | 0% | 23% | 0% | 0% | 35% | 0% | 0% | 0% | 0% | 0% | 36% |
| Nc1nc(N)c2nc(-c3ccccc3)[nH]c2n1 [SKF-12778] | 0% | 0% | 4% | 32% | 13% | 10% | 26% | 18% | 2% | 1% | 0% | 0% | 19% | 33% | 0% | 58% | 13% | 0% | 0% | 0% |
